Experimental data as given in PubChem BioAssay (NCI).
Compounds without any hit were thinned out: in the full panel of roughly 83,000, 20% have a hit.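 A percent growth of 40 corresponds to 60% growth inhibition; 0 means no net growth; -100 means all cells died. Active threshold: below 10.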 A number with no mark means an inactive call. Active and inactive are the calls of the source.

Tests used:
Assay in all cases: NCI-60 one-dose screen, 48 h (100 = growth as untreated, 0 = no growth, -100 = all killed)
HT29 colon = conditions: 10 µM unless noted
SNB-75 CNS = conditions: 10 µM unless noted
SNB-19 CNS = conditions: 10 µM unless noted
U251 CNS = conditions: 10 µM unless noted
SK-MEL-5 melanoma = conditions: 10 µM unless noted
UACC-62 melanoma = conditions: 10 µM unless noted
LOX IMVI melanoma = conditions: 10 µM unless noted
SK-MEL-28 melanoma = conditions: 10 µM
SK-MEL-2 melanoma = conditions: 10 µM unless noted
PC-3 prostate = conditions: 10 µM unless noted

Row | Structure (SMILES) | growth (HT29 colon) | growth (SNB-75 CNS) | growth (SNB-19 CNS) | growth (U251 CNS) | growth (SK-MEL-5 melanoma) | growth (UACC-62 melanoma) | growth (LOX IMVI melanoma) | growth (SK-MEL-28 melanoma) | growth (SK-MEL-2 melanoma) | growth (PC-3 prostate)
1 | COc1ccc(-c2cn3c(C(=O)Nc4ccccc4Cl)c(-c4ccccc4)c4c3n2CCCC4)cc1 | 26% | 108% | 96.6% | 77.4% | 84% | 93.2% | 66.1% | 91.6% | 104% | –
2 | O=c1oc2ccc(F)cc2c(=O)n1-c1ccc(F)cc1F | 97.1% | 2.33% (active) | 38.1% | 13.6% | – | 3.17% (active) | 14.2% | 23% | -11.8% (active) | –
3 | O=c1nc2sc3nc4ccccc4cc3cc-2s1 | 147% | 116% | 101% | 115% | 100% | 116% | 111% | 110% | 112% | –
4 | COc1ccc(Br)c(/C=C2\SC(=Nc3ccc(O)cc3)NC2=O)c1 | 113% | 72.2% | 85.5% | 86.6% | 90.3% | 89.5% | 91.2% | 101% | 96.2% | –
5 | O=C(CN1C(=O)/C(=C\c2ccc(Cl)cc2)SC1=S)Nc1ncc(Cc2ccc(Cl)cc2)s1 | 110% | 88.6% | 102% | 100% | 95.7% | 99.9% | 92.9% | 106% | 105% | –
6 | O=c1oc2ccc(I)cc2c(=O)n1-c1ccc(Cl)cc1F | 63.6% | -12.3% (active) | 20.8% | 0.686% (active) | -87.2% (active) | -15.8% (active) | 13% | 10.9% | -28.6% (active) | –
7 | Cc1nc(Nc2ccccn2)sc1C(=O)/C=C/c1ccc(Cl)cc1 | 5.45% (active) | 11.9% | 32.7% | 14.8% | -32.4% (active) | 48.2% | 15.8% | 61.8% | 31.6% | –
8 | CCCCCCn1c(=N)n(CC(O)COc2cccc(C)c2)c2ccccc21 (stereo not given) | -46.2% (active) | -92.1% (active) | 12.6% | -75.7% (active) | -98.7% (active) | -72.4% (active) | -86.3% (active) | -92.3% (active) | -79.7% (active) | –
9 | O=C(NC1C(O)OC(CO)C(O)C1O)NS(=O)(=O)c1ccc(Cl)cc1 (stereo not given) | 93.2% | 94% | 101% | 103% | 104% | 94.8% | 101% | 105% | 101% | –
10 | CC1=C(C(=O)OCC2CCN(C(=O)OC(C)(C)C)CC2)[C@@H](c2cccc(C#N)c2)C2=C(CC(C)(C)CC2=O)N1 | 18.3% | 56.9% | 43% | 41.4% | 3.59% (active) | 43% | 9.5% (active) | 61.3% | 70.4% | –
11 | NCCNc1nc2ccc(F)cc2c2c(=O)c3cc(F)ccc3sc12 | -39.5% (active) | 39.9% | 64.6% | 24.1% | – | 84.2% | -90.8% (active) | 91% | 91.5% | –
12 | COc1ccc(C2=Nn3c(NN)nnc3SC2)cc1 | 83.8% | 92.4% | 104% | 99.7% | 91.5% | 104% | 99.9% | 110% | 94.4% | –
13 | O=C(CCc1nnc2sc(COc3ccccc3)nn12)c1nc2ncccc2[nH]1 | 106% | 79.8% | 100% | 101% | – | 91.8% | 91.8% | 107% | 102% | –
14 | COc1cc(/C=C2\CN(S(=O)(=O)c3ccccc3)C/C(=C\c3cc(CN4CCCC4)c(O)c(OC)c3)C2=O)cc(CN2CCCC2)c1O | -9.09% (active) | 20.2% | 12.2% | -21.7% (active) | 20.7% | -60% (active) | -75.4% (active) | 10.5% | -0.727% (active) | –
15 | CN(C)/C=C1\SC(=Nc2ccc(Cl)cc2)NC1=O | 110% | 96.4% | 102% | 99.7% | 97% | 95.2% | 101% | 101% | 104% | –
16 | O=C(/C=C/c1ccccn1)c1ccc(OCc2nnc(-c3ccc(Cl)cc3)o2)cc1 | -62.5% (active) | 50.8% | 52.3% | – | – | 49.3% | -92.1% (active) | 53.8% | 98.6% | 58.9%

Row | Structure (SMILES) | growth (HT29 colon) | growth (SNB-75 CNS) | growth (SNB-19 CNS) | growth (U251 CNS) | growth (SK-MEL-5 melanoma) | growth (UACC-62 melanoma) | growth (LOX IMVI melanoma) | growth (SK-MEL-28 melanoma) | growth (SK-MEL-2 melanoma) | growth (PC-3 prostate)
17 | CC1=CCC(OC(=O)C(C)(C)CCC(O)(C(=O)OC2(C(C)C)CCC3(C)OC3C2)C(C)C)(C(C)C)CC1 (stereo not given) | -70.2% (active) | -98% (active) | -97.2% (active) | -98.8% (active) | -97.2% (active) | -94.2% (active) | -90.5% (active) | -96.9% (active) | -91.6% (active) | –
18 | Cc1c(-c2noc(-c3ccc([N+](=O)[O-])cc3)n2)no[n+]1[O-] | 105% | 89.8% | 99.8% | 99.8% | 92.1% | 87.6% | 97.7% | 108% | 101% | –
19 | CCN(CC)CCCNc1ccnc2cc3ccccc3cc12 | 74.6% | 36.6% | 71.3% | 46.8% | 50.6% | 69.8% | 53.9% | 65.3% | 57% | –
20 | O=C(Cn1cc(COc2ncnc3c2cnn3-c2ccccc2)nn1)Nc1ccccn1 | 110% | 71.9% | – | 95.7% | 92.3% | 80.8% | 93.8% | 97.3% | 101% | 90.3%
21 | O=CCCCC(O)C=O (stereo not given) | 111% | 97.7% | 106% | – | – | 109% | 97.9% | 111% | 105% | 103%
22 | COC(=O)[C@@H]1CCCN1C(=O)[C@H]1CCCN1C(=O)[C@@H](Cc1c[nH]c2ccccc12)NC(=S)Nc1cc(C(F)(F)F)cc(C(F)(F)F)c1 | 33% | 46.6% | 37.6% | – | – | 48.5% | 38.8% | 55.7% | 55.3% | 32.4%
23 | CN=c1ccc2nc3ccc(N)cc3sc-2c1 | 84.6% | 33.6% | 30.9% | – | – | 15.8% | 2.59% (active) | 51.7% | -0.853% (active) | 5.54% (active)
24 | NCCOc1ncccc1/C=C1\c2ccccc2-c2ccc(F)cc21 | 13% | 15.7% | – | 8.04% (active) | 25.1% | 34.8% | -11.5% (active) | 70.2% | 112% | 42.5%
25 | COC(=O)c1c2c(c(C)[n+]([O-])c1C)C(=O)C(NCc1ccc(F)c(F)c1)=CC2=O | 11.6% | 83.6% | – | 2.99% (active) | -97% (active) | -15.7% (active) | 5.3% (active) | 50.2% | 43.1% | 15.6%
26 | CN(C)CCNc1cc(-c2ccccc2)nc2ccccc12 | -42.2% (active) | -69.3% (active) | – | -69% (active) | -74.3% (active) | -75.9% (active) | -84% (active) | -90.7% (active) | -45.2% (active) | -38.5% (active)
27 | CCCCCCc1cc2cc(-c3csc(/C=C/c4ccccc4)n3)c(=O)oc2cc1O | -37.8% (active) | 3.13% (active) | – | 0.326% (active) | -93.6% (active) | -68.3% (active) | -47.1% (active) | -96.1% (active) | -71.5% (active) | 25.1%
28 | O=C(O)CCCN1C(=O)C2C3CCC(C3)C2C1=O (stereo not given) | 100% | 95.8% | – | 104% | 101% | 97% | 103% | 113% | 101% | 106%
29 | Cc1cc(Nc2ccc(OCc3ccccc3)cc2)nc2cc(O)ccc12 | 2.05% (active) | 81.6% | – | 10.2% | 9.21% (active) | 71.7% | 13.3% | 59.2% | 70.4% | 53.5%
30 | COC(=O)[C@H]1CCCN1C(=O)[C@H]1CCCN1C(=O)[C@H](Cc1c[nH]c2ccccc12)NC(=S)Nc1cc(C(F)(F)F)cc(C(F)(F)F)c1 | 7.55% (active) | 52.8% | 51.3% | – | – | 57% | 34.5% | 54.8% | 94.9% | 39.9%
31 | O=S(=O)(c1ccccc1)n1cc2c(c1-c1ccccc1)CCc1sc(Nc3ccccc3)nc1-2 | 93% | 93% | – | 78.5% | 88.3% | 78.4% | 77.8% | 106% | 93.4% | 69.8%
32 | COc1cc2cc3c(=O)n4c(cc5cc(OC)ncc54)c(=O)n3c2cn1 | 111% | 94.2% | – | 104% | 109% | 111% | 100% | 106% | 98% | 97.2%
